PubChem BioAssay AID485346 (Sanford-Burnham Center for Chemical Genomics, 2010)
Hit rate of the full screen: of about 330,000 compounds, about 10,000 (3%) were called active.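 How the source made its calls: active means inhibition of at least 50% at 8 µM in the primary screen; inactive means the rest.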 Shown is part of a subset that was picked to be rich in actives.

biological target: Protein Mdm4 (Homo sapiens) + E3 ubiquitin-protein ligase Mdm2 (Homo sapiens) (UniProt O15151+Q00987); assay: inhibitors of human Mdm2-MdmX association, primary screen, cell-based, luminescence, split luciferase, SaOS-2, uHTS (AID 485346); details: SaOS-2 split-luciferase Mdm2/MdmX complementation, at 8 µM, hits give high values
Sequence (O15151 whole entry, looked up): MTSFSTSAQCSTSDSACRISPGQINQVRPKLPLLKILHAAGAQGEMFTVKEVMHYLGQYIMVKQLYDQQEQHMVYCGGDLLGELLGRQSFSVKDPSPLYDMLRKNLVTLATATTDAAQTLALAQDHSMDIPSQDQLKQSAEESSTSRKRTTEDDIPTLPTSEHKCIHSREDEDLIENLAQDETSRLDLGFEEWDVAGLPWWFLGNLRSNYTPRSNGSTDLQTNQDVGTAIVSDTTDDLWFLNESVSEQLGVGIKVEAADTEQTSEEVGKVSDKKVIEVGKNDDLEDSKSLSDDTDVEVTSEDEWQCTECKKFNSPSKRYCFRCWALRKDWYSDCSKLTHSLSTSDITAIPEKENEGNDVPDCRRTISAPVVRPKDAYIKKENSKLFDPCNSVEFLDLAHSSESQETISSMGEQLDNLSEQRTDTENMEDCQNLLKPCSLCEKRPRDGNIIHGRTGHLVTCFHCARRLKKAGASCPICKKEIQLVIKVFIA
Sequence (Q00987 whole entry, looked up): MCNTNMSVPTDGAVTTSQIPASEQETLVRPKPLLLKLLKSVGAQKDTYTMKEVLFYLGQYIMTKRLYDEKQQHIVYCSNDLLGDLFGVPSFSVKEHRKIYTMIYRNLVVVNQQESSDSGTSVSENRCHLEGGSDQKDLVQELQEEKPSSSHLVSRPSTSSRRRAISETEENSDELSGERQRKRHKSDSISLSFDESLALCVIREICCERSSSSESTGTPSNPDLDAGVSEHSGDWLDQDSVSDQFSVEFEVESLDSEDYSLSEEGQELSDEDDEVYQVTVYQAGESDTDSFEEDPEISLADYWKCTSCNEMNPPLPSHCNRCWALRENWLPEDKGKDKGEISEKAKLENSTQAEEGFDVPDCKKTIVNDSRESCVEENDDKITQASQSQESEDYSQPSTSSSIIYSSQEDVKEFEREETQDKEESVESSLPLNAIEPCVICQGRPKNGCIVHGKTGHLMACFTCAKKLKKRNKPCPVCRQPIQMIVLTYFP

inhibition, active:
O=C(Nc1cccc(C(F)(F)F)c1)c1ccc(N2CCNCC2)c([N+](=O)[O-])c1 52.8%
CCCCn1ccnc1C(=O)c1cccc(S(=O)(=O)N2c3ccccc3CC2C)c1 (stereo not given) 55.3%
Cc1ccc(Nc2cc(=O)n(C3CCCCC3)c(=O)[nH]2)cc1C 54.2%
Oc1c(Cl)cc(Cl)c(Cl)c1Cc1c(O)c(Cl)cc(Cl)c1Cl 95%
COc1ccccc1N1CCN(c2ncnc3sc(C)c(-c4ccccc4)c23)CC1 69.2%
CCCCCCCCCCOC(=O)Cn1c(COc2cccc(OC)c2)[n+](C)c2ccccc21 61.7%
CCOc1cc(C(=O)N2CCc3cc(OC)c(OC)cc3C2)ccc1OC(F)F 51%
CC(C)n1cnc2c(NCc3ccccc3)cc(N[C@@H](CO)Cc3ccccc3)cc21 93.5%
CCCc1nc(NCc2ccc3c(c2)OCO3)c2nnn(Cc3ccccc3Cl)c2n1 75.2%
Cc1ccc2nc(-c3ccc(Br)cc3)cn2c1 61.7%
C=CC[C@H](CC(=O)N(CCO)Cc1ccccc1)C(=O)N[C@@H](COC(=O)[C@@H](CC=C)Cc1ccc(F)cc1)Cc1ccccc1 67.8%
CC1(C)CC(N2CCN(C(c3ccccc3)c3ccccc3)CC2)=CC(=[N+]2CCCCC2)C1 90.1%
C=C(C)COc1ccc(-c2n[nH]c(C)c2-c2ccccc2OC)c(O)c1 53.6%
Cc1cccn2c(=O)c3cc(C(=O)NCCN4CCOCC4)c(=N)n(Cc4cccnc4)c3nc12 52.7%
N#Cc1ccc(C(=O)Nc2nc(-c3cccs3)c(C(=O)C(F)(F)F)s2)cc1 83.2%
Cc1ccccc1NC(=O)CSc1nc2ccc(Nc3nc(N4CCOCC4)nc(N4CCOCC4)n3)cc2s1 80.5%
O=C(Cc1ccc(Cl)c(Cl)c1)Nc1ccc(SC(F)F)cc1 72.9%
FC(F)(F)c1nnc2c3ccccc3c(Cl)nn12 64.4%
FC(F)(F)c1ccc(CN2C[C@@H]3C(c4ccccc4)C4(c5ccccc5)CC3(C4)[C@H]2c2ccccc2)cc1 (stereo not given in full) 93.9%

inhibition, inactive:
CC(=O)N1CCC(N(C(=O)Nc2ccc(Cl)cc2)C(C)C)CC1 -29%
CC(C)(C)n1nc(Cc2cccc3ccccc23)c(C#N)c1N -12%
N#Cc1c(NCCO)ccc([N+](=O)[O-])c1NCCO -1.81%
CCOC(=O)C1=C(c2ccccc2)NC(=O)NC1c1cc(OCC)c(O)c([N+](=O)[O-])c1 (stereo not given) -2.5%
COc1cc2[nH]c(=S)n(Cc3ccc(C)o3)c(=O)c2cc1OC 2.31%
COC(=O)c1sccc1NC(=O)COc1ccc(Cl)cc1 -7.02%
CC(=O)NCc1ccc(-c2csc(NC(=O)CCCc3nc4ccccc4c(=O)[nH]3)n2)cc1 6.81%
CCc1nnc(NC(=O)CCC(=O)N2CCN(c3cc(C)ccc3C)CC2)s1 13.7%
O=C(COC(=O)c1cnccn1)Nc1ccc(Cl)cc1C(F)(F)F -11.4%
O=C(COC(=O)/C(=C/c1cccs1)c1cccs1)NCc1ccccc1Cl -28%
CC[C@]1(C(=O)OC)[C@H]2C(=O)N(C)C(=O)[C@H]2[C@H]2CN(C)C(=NCc3ccccc3)N21 15.5%
O=C(O)CCCCCNc1ncnc2ccc(Br)cc12 -1.34%
CCCN(CCC)c1nc2c(C)cccn2c(=O)c1/C=C1/SC(=S)N(Cc2ccco2)C1=O 2.98%
C[C@@H]1CN([C@@H](C)CO)C(=O)c2cccc(NS(=O)(=O)c3ccc(F)cc3)c2O[C@H]1CN(C)C(=O)NC1CCCCC1 -2.62%
Cc1ccc(C)c(NC(=O)CN(C)C(=O)c2ccc3ncsc3c2)c1 10.9%
COc1ccc(N2CCN(C(=O)CNS(=O)(=O)c3ccc(C)c(C)c3)CC2)cc1 -7.3%
CCCN(CCC)C(=S)Nc1cc(C(=O)OC)ccc1C(=O)OC 9.38%
CCN(CC)CCCN=Cc1c(O)n(-c2ccc(C)cc2)c(=O)c2ccccc12 -22.5%
COc1cc(OC)cc(C(=O)NC(=S)N2CCN(c3ccc(C(F)(F)F)cc3[N+](=O)[O-])CC2)c1 17.3%
CCN(C[C@H]1N[C@@](CC)(C(=O)OC)[C@H]2C(=O)N(Cc3ccccc3)C(=O)[C@@H]12)S(=O)(=O)c1ccccc1 9.24%
Cc1cc(=O)n2c3c(cccc13)CCC2 0.512%
Cc1ccc(C(=O)O)cc1N1C(=O)CCCC1=O -17.1%
Cc1ccc(NC(=O)Nc2nnc(-c3ccncc3)s2)cc1 45.1%
Cn1c(=O)[nH]c(=O)c2c1nc(NCCCn1ccnc1)n2Cc1cccc(Br)c1 34.5%
O=C(Nc1ccc(Br)cc1)c1cccc(NC(=O)C2C3CC4OC(=O)C2C4C3)c1 (stereo not given) 8.16%
Cc1ccc(N=C2NC(=O)/C(=C/C=C/c3ccco3)S2)cc1C 7.92%
CC(=O)NC(Cc1ccccc1)C(=O)NC1CCN(c2ncccc2[N+](=O)[O-])CC1 (stereo not given) 20.8%
CCCC[C@@H]1CN=C(N)N1CCc1cccc(F)c1 -13.6%
CSCCC1NC(=O)N(CC(=O)Nc2cccc(S(=O)(=O)N3CCCCCC3)c2)C1=O (stereo not given) 2.6%
CC(C)(c1ccccc1)c1ccc(OCCN)cc1 29.2%
Cc1cc(=O)n2nc(N3CCC(C(=O)Nc4c(F)c(F)c(F)c(F)c4F)CC3)sc2n1 8.91%
Cc1c(NC(=O)CCC2CCCCC2)cc(C(=O)N2CCOCC2)cc1[N+](=O)[O-] -15.2%
Cc1cccc([C@@H]2[C@@H]3C(=O)N(Cc4ccccc4)C(=O)[C@@H]3[C@]3(Cc4ccc(Cl)cc4)C(=O)N(c4cccc(Cl)c4)C(=O)N23)c1 8.94%
COc1ccc(S(=O)(=O)Nc2ccc3c(c2)OCO3)cc1Cl 8.27%
COc1ccc(CN2CCN(C(=O)c3cc(C4CC4)nn3-c3ccccc3)CC2)cc1F 12.7%
CC(OC(=O)CCCOc1ccccc1)C(=O)Nc1ccc(Cl)cn1 (stereo not given) 17.5%
CCN(c1ccccc1)S(=O)(=O)c1ccc(C(=O)Nc2nccs2)cc1 -12.4%
CC1CC(=O)Nc2ccccc2N1C(=O)COc1ccc2cc(Br)ccc2c1 (stereo not given) 20%
Cc1nc2cc(C(F)(F)F)ccc2n1CCNc1nc(-c2cc(Cl)c(N)c(Cl)c2)cs1 27.1%
CCOc1ccc(C(=O)Nc2ccc(CN3CCOCC3)cc2)cc1Cl -7.17%
Cc1ccc(NNC(=O)C2CCC2)cc1C -2.12%
COc1ccccc1C(=O)NC(=O)COC(=O)C1CC1 -22.8%
COc1ccc(-c2nnc(NC(=O)CS(=O)(=O)c3ccc(Cl)cc3)o2)c(OC)c1 -3.12%
Cc1ccc(NN=Nc2nc3c([nH]2)c(=O)n(C)c(=O)n3C)cc1 -16.4%
Cc1ccc(S(=O)(=O)c2c(COC(=O)c3cccc(Cl)c3)c(-c3ccccc3)nn2C)cc1 7.27%
COc1cc(C(=O)OCc2cc(=O)n3ccsc3n2)ccc1OC(C)C -18.9%
NC(=O)CCC(NS(=O)(=O)c1ccc(Cl)cc1)C(=O)NCc1ccccc1Cl (stereo not given) 20.8%
O=C(/C=C/c1cccc([N+](=O)[O-])c1)OCC(=O)N1CCOCC1 9.38%
COc1ccccc1CNS(=O)(=O)c1cc(C(=O)NCc2ccccn2)c(Cl)cc1Cl -21.7%
Cc1cc([N+](=O)[O-])nn1CCCC(=O)Nc1cccnc1Cl 21.4%
COc1ccc(/C=C2\SC(=S)N(CCCC(=O)NC3CCCC3)C2=O)cc1OC 42.6%
CC(=O)NC(Cc1ccc(F)c(F)c1)C(=O)NC1CCN(c2nnnn2-c2ccccc2)CC1 (stereo not given) 6.6%
O=C(O)CCn1c(O)c(C=C2N=c3ccccc3=N2)sc1=S -11%
Cc1cc(NC(=O)/C=C/C(=O)N(CC(=O)NC2CCCC2)c2ccc(F)cc2)no1 -19.5%
CCOC(=O)/C=c1\s/c(=C\c2ccccc2OC)c(=O)n1CC(=O)N1CCOCC1 11.5%
O=C(CN1C(=O)C2C3CCC(C3)C2C1=O)Oc1ccc2ccccc2c1 (stereo not given) 12%
O=C(NN=C1CCC(=NNC(=O)c2cccnc2)CC1)c1cccnc1 -0.152%
C=CCC[C@H](Cc1ccc(F)cc1)C(=O)OC[C@@H](Cc1c[nH]c2ccccc12)NC(=O)[C@H](CC=C)CC(=O)N[C@H](CO)Cc1ccccc1 38.1%
CCc1cccc(NC(=O)COC(=O)c2cc(=O)c3ccccc3o2)c1 13.3%
CCN1C(=NCc2ccc(OC)cc2)N[C@@H](CCc2ccccc2)[C@H](C(=O)NCc2ccc(OC)cc2)[C@H]1C 14.2%
COc1cc(OC)c(S(=O)(=O)Nc2ccccc2C(=O)O)cc1S(=O)(=O)Nc1ccccc1C(=O)O 13.2%
COC(=O)C1C(=O)NCC1c1ccc(C)cc1 (stereo not given) 13%
OCC1(CCOc2ccccc2)CCN(Cc2cn[nH]c2-c2ccccc2)CC1 12.6%
O=C(CNC1CCCCC1)NCC1(c2ccccc2)CCCC1 2.11%
COc1cc(/C=N/NC(=O)c2cc(-c3ccccc3C)nc3ccccc23)cc(OC)c1O -4.47%
CCOc1ccc(CNC(=O)C2CCCN(c3nnc(C)c4c(C)n(-c5ccccc5)nc34)C2)cc1 (stereo not given) 4.48%
CCN(Cc1ccccc1)S(=O)(=O)c1cc2c3c(c1)CCN3C(=O)CC2 -8.54%
COc1ccc(-c2cc(-c3ccc(N)cc3)nc(N)c2C#N)cc1OC 32.6%
CCOC(=O)N1CCN(Cc2nc3ccc([N+](=O)[O-])cc3c(=O)n2-c2cccc(OC)c2)CC1 16.7%
C=CCC(CC=C)(C(N)=O)c1ccccc1 11.4%
Cc1noc(NS(=O)(=O)c2ccc(NC(=O)c3oc4ccc(F)cc4c3C)cc2)c1C -34%
